Consider ten compounds from PubChem BioAssay (NCI).

This is part of a sample that, as a whole, favours compounds with a hit. Of some 79,000 tested, about 15% had one in any assay. A number with no mark means an inactive call. The source made the active and inactive calls. No stated cut-off is given here; in the data, active means growth inhibition above about 70%; inactive means the rest.

The nature of experiment [1]: NCI Yeast Anticancer Drug Screen. Data for the rad50 strain (AID 155).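 Further: 0% = growth of vehicle-only cultures of the same strain.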 The following applies: S. cerevisiae rad50 strain growth inhibition, active compounds read high. The gist of the method:
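Readout: growth inhibition relative to vehicle-treated cultures. Compound exposure was carried out in a genetically defined yeast strain deficient in DNA damage repair.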

The nature of experiment [2]: NCI Yeast Anticancer Drug Screen. Data for the mec2-1 strain (AID 157). The following applies: S. cerevisiae mec2-1 strain, active compounds read high. The gist of the method: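 Each compound was tested on mec2-1 yeast, a strain altered in DNA damage repair or cell cycle control. Growth inhibition is reported relative to vehicle.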
Experiment [3] can be described thus: NCI Yeast Anticancer Drug Screen. Data for the sgs1 mgt1 strain (AID 161).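 Further: 0% = growth of cultures given vehicle only.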 The following applies: S. cerevisiae sgs1 mgt1 strain, active compounds read high. The gist of the method:
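Genetically altered yeast, compound exposure, growth inhibition relative to vehicle.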

Experiment [4] is described as follows: NCI Yeast Anticancer Drug Screen. Data for the cln2 rad14 strain (AID 165).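 Further: 0% = growth equal to vehicle treated cultures.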 The following applies: S. cerevisiae cln2 rad14 strain, active compounds read high. The method, boiled down:
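Test compounds were added to cln2 rad14 yeast cultures; inhibition of growth was then determined by comparison with vehicle treatment.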

A short description of experiment [5]: NCI Yeast Anticancer Drug Screen. Data for the bub3 strain (AID 167). The following applies: S. cerevisiae bub3 mutant strain, active compounds read high. The gist of the method: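 Readout: yeast growth inhibition, expressed relative to vehicle-only wells. The test organism is a mutant strain from a panel with lesions in DNA repair or checkpoint genes.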
Experiment [6] can be described thus: NCI Yeast Anticancer Drug Screen. Data for the mlh1 rad18 strain (AID 175). The following applies: S. cerevisiae mlh1 rad18 strain growth inhibition, active compounds read high. The gist of the method:
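Inhibition values reflect reduced growth of mutant yeast versus vehicle-treated controls following compound exposure; the mutations affect DNA damage repair.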

[7] abbreviates: at 5.0 µM (retest, dose inferred, filed as 0.5).
Where [8] appears, read: at 50.0 µM (retest, dose inferred, filed as 5.0).

`O=[N+]([O-])c1c(Cl)cccc1-c1c[nH]cc1Cl`: the growth inhibition in experiment [1] (setting [7]) was 12%; in experiment [1] (setting [8]), 99% (active); in experiment [1] (at 50.0 µM), 92.8% (active); in experiment [2] (setting [7]) it was 25%; in experiment [2] (setting [8]) it was 98% (active); in experiment [2] (at 50.0 µM), 93.4% (active). Further, the growth inhibition in experiment [3] (setting [7]) was 19%; in experiment [3] (setting [8]), 100% (active); in experiment [3] (at 50.0 µM) it was 93.5% (active); in experiment [4] (setting [7]), -1%; in experiment [4] (setting [8]), 99% (active); in experiment [4] (at 50.0 µM) it was 90.9% (active). For the same compound, the growth inhibition was 6% in experiment [5] (setting [7]); 99% (active) in experiment [5] (setting [8]); 92.2% (active) in experiment [5] (at 50.0 µM); 44% in experiment [6] (setting [7]); 99% (active) in experiment [6] (setting [8]); 37.8% in experiment [6] (at 50.0 µM).

For `Cc1ccc(C2COc3cc(O)c(O)cc3C2)cc1` (stereo not given), the growth inhibition in experiment [1] (setting [7]) is 29%; in experiment [1] (setting [8]), 99% (active); in experiment [1] (at 50.0 µM) it was 99.5% (active); in experiment [2] (setting [7]) it was 33%; in experiment [2] (setting [8]), 99% (active); in experiment [2] (at 50.0 µM) it was 99.6% (active). Further, the growth inhibition in experiment [3] (setting [7]) is 32%; in experiment [3] (setting [8]) it was 99% (active); in experiment [3] (at 50.0 µM), 99.5% (active); in experiment [4] (setting [7]), 11%; in experiment [4] (setting [8]) it was 99% (active); in experiment [4] (at 50.0 µM), 96.2% (active). For the same compound, the growth inhibition was 32% in experiment [5] (setting [7]); 99% (active) in experiment [5] (setting [8]); 99.6% (active) in experiment [5] (at 50.0 µM); 51% in experiment [6] (setting [7]); 99% (active) in experiment [6] (setting [8]); 99.4% (active) in experiment [6] (at 50.0 µM).

In the case of `O=C(CCBr)NC(=O)Oc1cccc2ccccc12`, the growth inhibition in experiment [1] (setting [7]) is 1%; in experiment [1] (setting [8]) it was 17%; in experiment [1] (at 50.0 µM), 87.2% (active); in experiment [2] (setting [7]), 1%; in experiment [2] (setting [8]) it was 29%; in experiment [2] (at 50.0 µM), 97.2% (active). Also, the growth inhibition is 5% in experiment [3] (setting [7]); 55% in experiment [3] (setting [8]); 91.3% (active) in experiment [3] (at 50.0 µM); 4% in experiment [4] (setting [7]); 11% in experiment [4] (setting [8]); 28.1% in experiment [4] (at 50.0 µM). The growth inhibition in experiment [5] (setting [7]) was -8%; in experiment [5] (setting [8]), 18%; in experiment [5] (at 50.0 µM), 85.6% (active); in experiment [6] (setting [7]), 2%; in experiment [6] (setting [8]), 65%; in experiment [6] (at 50.0 µM) it was 95.3% (active).

Take `CCOC(=O)c1c(N)c(=O)n2c3c(cccc13)CC2`: the growth inhibition was 0% in experiment [1] (setting [7]); 92% (active) in experiment [1] (setting [8]); 96.9% (active) in experiment [1] (at 50.0 µM); -2% in experiment [2] (setting [7]); 98% (active) in experiment [2] (setting [8]); 97.5% (active) in experiment [2] (at 50.0 µM). The growth inhibition was 0% in experiment [3] (setting [7]); 99% (active) in experiment [3] (setting [8]); 97.7% (active) in experiment [3] (at 50.0 µM); 7% in experiment [4] (setting [7]); 59% in experiment [4] (setting [8]); 98.7% (active) in experiment [4] (at 50.0 µM). The growth inhibition in experiment [5] (setting [7]) was -1%; in experiment [5] (setting [8]) it was 79% (active); in experiment [5] (at 50.0 µM) it was 96.8% (active); in experiment [6] (setting [7]) it was 21%; in experiment [6] (setting [8]) it was 98% (active); in experiment [6] (at 50.0 µM) it was 98.6% (active).

As for `Cc1cc(Oc2nc(Cl)nc(C(Cl)(Cl)Cl)c2Cl)cc(C)c1N(C)C` (tested in a mixture with another compound), the growth inhibition in experiment [1] (setting [7]) is -5%; in experiment [1] (setting [8]), 10%; in experiment [1] (at 50.0 µM), 92.8% (active); in experiment [2] (setting [7]), -6%; in experiment [2] (setting [8]), -3%; in experiment [2] (at 50.0 µM), 95.8% (active). In addition, the growth inhibition in experiment [3] (setting [7]) is -2%; in experiment [3] (setting [8]), 10%; in experiment [3] (at 50.0 µM) it was 95.5% (active); in experiment [4] (setting [7]), -12%; in experiment [4] (setting [8]) it was -9%; in experiment [4] (at 50.0 µM), 91.9% (active). Also, the growth inhibition in experiment [5] (setting [7]) is 7%; in experiment [5] (setting [8]), 30%; in experiment [5] (at 50.0 µM) it was 92.6% (active); in experiment [6] (setting [7]), -8%; in experiment [6] (setting [8]), -5%; in experiment [6] (at 50.0 µM), 95.7% (active).

On to `Cc1cc(O)c(C(=O)/C=C/c2ccnc3ccccc23)c(=O)o1`, for which the growth inhibition in experiment [1] (setting [7]) was -7%; in experiment [1] (setting [8]) it was 5%; in experiment [1] (at 50.0 µM), -9.7%; in experiment [2] (setting [7]), -17%; in experiment [2] (setting [8]) it was -1%; in experiment [2] (at 50.0 µM) it was -6.65%. The growth inhibition is 6% in experiment [3] (setting [7]); 20% in experiment [3] (setting [8]); -2% in experiment [3] (at 50.0 µM); 11% in experiment [4] (setting [7]); 8% in experiment [4] (setting [8]); -13.4% in experiment [4] (at 50.0 µM). Further, the growth inhibition in experiment [5] (setting [7]) is 22%; in experiment [5] (setting [8]), 8%; in experiment [5] (at 50.0 µM), -4.8%; in experiment [6] (setting [7]) it was 15%; in experiment [6] (setting [8]), 8%; in experiment [6] (at 50.0 µM) it was -23.2%.

As to `CCCN(CCC)C(=O)c1cccc2ccccc12`, the growth inhibition is 3% in experiment [1] (setting [7]); 7% in experiment [1] (setting [8]); 6.8% in experiment [1] (at 50.0 µM); 4% in experiment [2] (setting [7]); 6% in experiment [2] (setting [8]); -19.1% in experiment [2] (at 50.0 µM). Further, the growth inhibition is 1% in experiment [3] (setting [7]); 9% in experiment [3] (setting [8]); 44.5% in experiment [3] (at 50.0 µM); 3% in experiment [4] (setting [7]); 22% in experiment [4] (setting [8]); -1.9% in experiment [4] (at 50.0 µM). Besides, the growth inhibition in experiment [5] (setting [7]) was 6%; in experiment [5] (setting [8]) it was 28%; in experiment [5] (at 50.0 µM), 27.2%; in experiment [6] (setting [7]), 6%; in experiment [6] (setting [8]) it was 7%; in experiment [6] (at 50.0 µM) it was 7.5%.

In the case of `NC(N)=Nc1ccc(N=C(N)N)cc1`, the growth inhibition in experiment [1] (setting [7]) was 3%; in experiment [1] (setting [8]), 2%; in experiment [1] (at 50.0 µM), 92% (active); in experiment [2] (setting [7]), 1%; in experiment [2] (setting [8]) it was -2%; in experiment [2] (at 50.0 µM) it was 99.7% (active). For the same compound, the growth inhibition in experiment [3] (setting [7]) is -1%; in experiment [3] (setting [8]), -3%; in experiment [3] (at 50.0 µM), 17.1%; in experiment [4] (setting [7]), 1%; in experiment [4] (setting [8]), 1%; in experiment [4] (at 50.0 µM), 60.8%. The growth inhibition is 3% in experiment [5] (setting [7]); 3% in experiment [5] (setting [8]); 99.2% (active) in experiment [5] (at 50.0 µM); 2% in experiment [6] (setting [7]); 2% in experiment [6] (setting [8]); 45.5% in experiment [6] (at 50.0 µM).

Regarding `COc1ccccc1NC(=O)/C(=C\N1C(=O)/C(=C/c2cc(OC)c(OC)c(OC)c2)SC1=S)C(C)=O`, the growth inhibition was -11% in experiment [1] (setting [7]); 9% in experiment [1] (setting [8]); 46% in experiment [1] (at 50.0 µM); -12% in experiment [2] (setting [7]); 14% in experiment [2] (setting [8]); 13.4% in experiment [2] (at 50.0 µM). Moreover, the growth inhibition was -8% in experiment [3] (setting [7]); 35% in experiment [3] (setting [8]); 74.2% (active) in experiment [3] (at 50.0 µM); -28% in experiment [4] (setting [7]); 7% in experiment [4] (setting [8]); 8.6% in experiment [4] (at 50.0 µM). Moreover, the growth inhibition in experiment [5] (setting [7]) was -21%; in experiment [5] (setting [8]) it was -12%; in experiment [5] (at 50.0 µM), 27.9%; in experiment [6] (setting [7]), -39%; in experiment [6] (setting [8]), 25%; in experiment [6] (at 50.0 µM), 49.7%.

Regarding `O=C/C=C/c1cc([N+](=O)[O-])ccc1Cl`, the growth inhibition in experiment [1] (setting [7]) was -138%; in experiment [1] (setting [8]), 77% (active); in experiment [1] (at 50.0 µM) it was 81.5% (active); in experiment [2] (setting [7]), -47%; in experiment [2] (setting [8]) it was 79% (active); in experiment [2] (at 50.0 µM) it was 79.5% (active). Further, the growth inhibition in experiment [3] (setting [7]) is -59%; in experiment [3] (setting [8]), 83% (active); in experiment [3] (at 50.0 µM) it was 57.4%; in experiment [4] (setting [7]) it was -55%; in experiment [4] (setting [8]) it was 46%; in experiment [4] (at 50.0 µM), 46.1%. The growth inhibition in experiment [5] (setting [7]) was -80%; in experiment [5] (setting [8]), 65%; in experiment [5] (at 50.0 µM), 79.2% (active); in experiment [6] (setting [7]), -137%; in experiment [6] (setting [8]) it was 86% (active); in experiment [6] (at 50.0 µM) it was 93.3% (active).
